# Screens (PubChem BioAssay)
# Most compounds without a hit are left out; they make up all but 2.4% or so of the library.
# ULK1 primary = blocks human autophagy kinase ULK1 | O75385 | AlphaScreen Atg13 phosphorylation by ULK1, luminescence | inhibition, % at 5.96 µM | 30,000 compounds, 1.9% hits; in the data active = inhibition above about 43%;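 note: 0% = median of compound wells and 100% = no enzyme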
# ASK1 primary = human ASK1 kinase inhibition, primary screen | AlphaScreen MKK6 phosphorylation by ASK1, luminescence | inhibition, % at 7.44 µM | Q99683 | 22,000 compounds, 0.99% hits; in the data active = inhibition above about 35%;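 note: 0% = median of compound wells and 100% = no enzyme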
# * = called active by the depositor; · = no result given; ! = not active in a repeat.
SMILES,ULK1 primary,ASK1 primary
NC(=O)c1ccccc1Nc1cc(NC(=O)Cc2ccc(F)c(F)c2)ncc1C(F)(F)F,19,-21
O=C(NC1CCC(Nc2ccc3[nH]ncc3c2)CC1)C(O)c1ccc(C(F)(F)F)cc1 (stereo not drawn),-7,-17
CC(=O)Nc1ccccc1,58*,·
c1ccc(OCCNc2nc(Nc3ccncc3)nc3nc[nH]c23)cc1,57*,2
CN(C)c1cc(NC(=O)CNC(C)(C)C)c(O)c2c1C[C@H]1C[C@H]3[C@@H](N(C)C)C(=O)C(C(N)=O)=C(O)[C@@]3(O)C(=O)C1=C2O,26,·
FC(F)(F)c1ccc(Cn2cnc3c(Nc4ccc(N5CCOCC5)cc4)nc(Nc4ccc(N5CCOCC5)cc4)nc32)cc1,1,22
CNC(=O)c1ccccc1Nc1cc(NC(=O)C(OC)c2ccccc2)ncc1C(F)(F)F (stereo not drawn),-10,-16
CC1(C)CC(=O)C2=C(C1)NC1=C(C(=O)CC(C)(C)C1)C21C(=O)Nc2ccccc21,5,·
Cn1cc(-c2ccc3cnc(Nc4ccc(-n5cnc(-c6ccncc6)n5)cc4)nc3c2)cn1,0,-2
O=C1[C@@H]2[C@@H]3CC[C@H](C3)[C@@H]2C(=O)N1CCCCN1CCN(c2ncccn2)CC1,13,·
CCc1c[nH]c2ncnc(-c3ccc(NC(=O)Nc4cccc(C(=O)NC(C)C)c4)cc3)c12,16,18
CCN(CC)C(=O)C1CCCN(c2cccc(C(=O)Nc3ccc(N4CCOCC4)cc3)n2)C1 (stereo not drawn),52*,-24
O=C(NCCN1CCCCC1)c1cccc(CN(C(=O)c2nc3ccc(-c4cn[nH]c4)cc3s2)C2CC2)c1,9,-2
Cc1cc(NC2CC2)nc(-c2ccc(C(N)=O)cc2)n1,2,-17
CNC(=O)c1ccccc1Nc1cc(NC(=O)Cc2ccc(F)cc2)ncc1C(F)(F)F,57*,-12
CC(=O)Nc1ccc(Nc2nc(NCCCN3CCCC3=O)ncc2C)cc1,35,-14
Nc1cccc(-c2nc(C(=O)Nc3ccccc3)cs2)c1,-3,-2
c1ccc(-c2nccc(NC3CC3)n2)cc1,-6,3
Cc1nc2ccc(-c3ccnc(Nc4cccc(C(=O)N5CCCC5)c4)n3)cc2c(=O)n1C,-10,3
O=C(Nc1ccc(N2CCOCC2)cc1)c1cccc(Nc2ccc3ncccc3c2)n1,46*,-10
O=C(NCc1cccnc1)c1ccc2nc(Br)sc2c1,45*,11
C[C@@H](N)C1CCC(C(=O)Nc2ccncc2)CC1 (stereo partly drawn),64*,15
O=C(NCc1cccnc1)c1cccc(N2CCN(c3ccccn3)CC2)n1,-3,-4
COc1cc(Nc2ncc(C)c(NCCCN3CCCC3=O)n2)cc(OC)c1OC,76*,4
COc1ccc(CCNc2ncnc3nc(Nc4ccc5ncccc5c4)[nH]c23)cc1,4,11
SMILES,ULK1 primary,ASK1 primary
CCOc1ccc(-c2cc(=O)c3cc(NC(=O)c4ccc(OC)c(OC)c4)ccc3o2)cc1,7,·
CNC(=O)c1cc(N2CCOCC2)ccc1Nc1cc(Nc2ccc3c(c2)CC(=O)N3)ncc1C(F)(F)F,82*,0
COc1cc2nc(Nc3nc4ccccc4n3C)nc(Nc3ccccc3)c2cc1OC,-25,-14
Cc1ccc(-c2cccc3cnc(Nc4cccc(C(=O)N5CCN(C)CC5)c4)nc23)cn1,62*,9
COc1ccc(CCNc2nc(Nc3ncccn3)ncc2C)cc1,9,4
Cc1nc2ccc(Nc3nccc(-c4cncc(N5CCOCC5)c4)n3)cc2o1,-14,16
CC[C@@H](C(=O)[C@@H](C)[C@@H](O)[C@H](C)CCc1ccc(C)c(O)c1C(=O)O)[C@H]1O[C@](CC)([C@H]2CC[C@](O)(CC)[C@H](C)O2)C[C@@H]1C,70*,·
Cn1cc(-c2nc(Nc3ccc(-n4cnc(N5CCOCC5)n4)cc3)ncc2Br)cn1,61*,-57
Oc1ccc(CCNc2ccnc(N3CCN(Cc4ccc5c(c4)OCO5)CC3)n2)cc1,0,29
c1cn(-c2ccc(Nc3nc(NC4CC4)c4ncn(-c5ccsc5)c4n3)cc2)cn1,53*,14
c1cnc2ccc(Nc3nc4ncnc(NC5CC5)c4[nH]3)cc2c1,12,8
Cc1cc(Nc2ccc(N3CCOCC3)cc2)nc(Nc2nccc3ccccc23)n1,4,20
CN1CCN(C(=O)c2ccc(-c3nc4ncnc(NC5CC5)c4[nH]3)cc2)CC1,4,2
COc1ccc(-c2nc(NCCN3CCOCC3)c3ncn(Cc4ccc(C(F)(F)F)cc4)c3n2)cc1,-53,4
O=C(CCl)Nc1ccc(CN2CCCC2)cc1,66*,·
O=C(NC1CCN(Cc2ccccc2)CC1)c1cnc(N2CCCC2CO)s1 (stereo not drawn),5,1
O=C1c2cccc(O)c2C(=O)c2c(O)cccc21,30,·
Cc1cncc2cccc(NC3CCCNC3)c12 (stereo not drawn),72*,12
O=C(Nc1cccc(F)c1N1CCC2(CC1)OCCO2)c1ccc(Br)o1,-9,-11
Cc1cc(Nc2ccc(N3CCOCC3)cc2)nc(N2CCc3ccccc3C2)n1,-3,58*
CCCCC(CC)COC(=O)CC(C(=O)OCC(CC)CCCC)S(=O)(=O)O (stereo not drawn),54*,·
c1cn(-c2ccc(Nc3nc(NC4CC4)c4[nH]cnc4n3)cc2)cn1,57*,-69
Cc1cnc(NCCCN2CCCC2=O)nc1Nc1ccc(Oc2ccccc2)cc1,49*,11
CCCNc1ncnc2nc(Nc3ccc(C(F)(F)F)cc3)[nH]c12,-4,-20
FC(F)(F)Oc1ccc(Nc2cc(NCc3cccc(C(F)(F)F)c3)ncn2)cc1,-22,-34
SMILES,ULK1 primary,ASK1 primary
COc1cc2nc(NC3CCN(Cc4ccccc4)CC3)nc(Nc3cc(OC)c(OC)c(OC)c3)c2cc1OC,-7,17
FC(F)(F)c1ccc(Cn2cnc3c(NCCN4CCOCC4)nc(Nc4ccc(C(F)(F)F)cc4)nc32)cc1,-36,5
CCCNC(=O)c1cnc(Nc2ccncc2)s1,22,9
Cc1ncn(-c2ccc(Nc3ncc4cccc(-c5nccs5)c4n3)cc2)n1,50*,11
O=[N+]([O-])c1ccc(OS(=O)(=O)c2ccc3ccccc3c2)c2ncccc12,2,·
Cc1cnc(-c2ccc(N3CCOCC3)nc2)nc1Nc1ccccc1,44*,0
COCCNC(=O)[C@H](O)[C@@H](O)C(=O)N1CCCN(S(=O)(=O)c2cccc3cnccc23)CC1,-18,-5
O=C(Cc1cn(-c2ccc(Nc3ccc(N4CCOCC4)cc3)nn2)c2ccccc12)Nc1ccccc1,10,13
Cc1cncc2c(S(=O)(=O)N3CC[C@@H](NC(=O)[C@@H](C)O)C3)cccc12,2,6
CC(=O)Nc1ccc(Nc2nc(-c3ccc(C(N)=O)cc3)nc3c2ncn3C(C)C)cc1,75*,6
CCCNc1nc(Nc2nc3ccccc3n2C)ncc1C,6,-2
CCOC(=O)C(C)(N)Cc1ccc(O)c(O)c1 (stereo not drawn),-13,·
CNC(=O)c1ccccc1Nc1cc(NC(=O)Cc2ccccc2OC)ncc1C(F)(F)F,51*,14
CC(C)n1cnc2c(Nc3ccccc3)nc(-c3ccc(C(N)=O)cc3)nc21,68*,7
c1cc(Nc2nc(NC3CC3)c3ncn(-c4ccsc4)c3n2)ccn1,-3,-3
Cc1cncc2cccc(NC3CCN(C(=O)[C@H](C)O)CC3)c12,10,-9
FC(F)(F)c1ccc(Cn2cnc3c(NCCOc4ccccc4)nc(Nc4ccccc4)nc32)cc1,-1,-1
CC(C)n1cnc2c(Nc3ccc4c(c3)OCO4)nc(NC3CCC(O)CC3)nc21 (stereo not drawn),35,10
O=C1Cc2cc(Nc3ccnc(Nc4ccc(N5CCOCC5)cc4)c3)ccc2N1,19,18
